We go through 40 compounds from ChEMBL document CHEMBL3433997, “St. Jude Leishmania screening dataset” (2016).

Molecules are shown by their SMILES.

One test deals with Solute carrier family 2, facilitated glucose transporter member 1 (Homo sapiens) (UniProt P11166). Briefly: ST_JUDE_LEISH: Cytotoxicity at 2uM final concentration against transgenic Leishmania Mexicana promastigotes LmGLUT1 that are glucose transport deficient and complemented with the human glucose transporter GLUT1. Activity is measured by DNA content using SYBR green in vitro. Type of test: functional.
Solute carrier family 2, facilitated glucose transporter member 1 (Homo sapiens), sequence (P11166 whole entry): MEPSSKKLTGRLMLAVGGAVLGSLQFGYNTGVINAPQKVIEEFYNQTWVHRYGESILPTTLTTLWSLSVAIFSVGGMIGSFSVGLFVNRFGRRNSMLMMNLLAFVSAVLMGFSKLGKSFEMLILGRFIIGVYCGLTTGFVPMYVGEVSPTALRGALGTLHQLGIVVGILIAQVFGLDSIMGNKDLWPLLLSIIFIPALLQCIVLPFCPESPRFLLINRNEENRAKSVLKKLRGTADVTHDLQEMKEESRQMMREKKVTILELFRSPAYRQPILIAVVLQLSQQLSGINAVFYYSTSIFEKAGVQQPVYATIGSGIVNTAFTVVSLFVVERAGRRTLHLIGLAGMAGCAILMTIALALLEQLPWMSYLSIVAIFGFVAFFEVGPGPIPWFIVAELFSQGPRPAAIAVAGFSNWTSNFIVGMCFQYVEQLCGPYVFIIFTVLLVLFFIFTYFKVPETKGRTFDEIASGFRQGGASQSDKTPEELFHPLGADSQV
In the case of `CC1CCC(NC(=O)c2nn(-c3ccc(Cl)cc3)c(=O)c3ccccc23)CC1` (stereo not given), the inhibition – broadly, the change of the read-out against control, counted positive when it falls – was found to be 1.52%.

With `Cc1noc(C)c1-c1ccc2c(Nc3ccccc3C(C)(C)C)c(C(=O)NCc3ccccc3)cnc2c1`, the inhibition amounted to 6.6%.

`COc1ccc2ccccc2c1CON1C(=N)N=C(N)NC1(C)C`: the inhibition amounted to 1.59%.

Consider `CC[C@H](C)CNC(=O)c1cncc(-c2ccc(CNCCOc3ccccc3)cc2)c1`, for which the inhibition came to 1.83%.

For `Cn1cncc1C(=O)Nc1cccc(-c2cccc(-c3nc4cc(F)ccc4[nH]3)c2)c1`, the inhibition turned out to be 4%.

Regarding `CC(C)c1ccc(NC(=O)c2ccc(NCCCN(C)Cc3ccccc3)c([N+](=O)[O-])c2)cc1`, the inhibition is 0.47%.

`COc1ccc(-n2nc(C(=O)NCCC3=CCCCC3)c3ccccc3c2=O)cc1`: the inhibition stood at 0.62%.

Regarding `CCCCC(=O)N(CCOC)Cc1ccc(-c2ccc(CNCCC)cn2)cc1`, the inhibition was determined as 7.95%.

For the compound `COc1ccccc1CCNc1nc(C)cc(N[C@@H](CC(C)C)C(=O)Nc2ccccc2)n1`, the inhibition is 4.84%.

With `O=C(/C=C/c1ccc(Cl)c(Cl)c1)NCCCCCN1CCCN(C(=O)Nc2ccc([N+](=O)[O-])cc2)CC1`, the inhibition is 1.18%.

`CC(=O)c1sc(Cc2nc3ccccc3s2)nc1C`: the inhibition was found to be 0.49%.

In the case of `Cc1cc(Nc2c(C(N)=O)cnc3cc(-c4ccoc4)ccc23)ccc1N1CCN(C)CC1`, the inhibition was -1.39%.

Consider `O=C(/C=C/c1ccc(Cl)c(Cl)c1)NCCCN1CCC(c2c[nH]c3ccccc23)CC1`, for which the inhibition came to 6.28%.

Regarding `CC(CN(C)C)C(=O)Nc1cccc(-c2ccc(-c3nc4ccccc4[nH]3)cc2)c1` (stereo not given), the inhibition is 12.2%.

Take `Cc1nc(-c2ccccc2)nc(N2CCN(C(=O)c3ccco3)CC2)c1Cc1ccccc1F`: the inhibition came out at 7.73%.

In the case of `CC(CN(C)C)C(=O)Nc1ccc(-c2ccc(-c3nc4cc(F)ccc4[nH]3)cc2)cc1` (stereo not given), the inhibition stood at 5.33%.

As to `Cc1c(CNCCCNc2cc(=O)c3ccccc3[nH]2)sc(/C=N/O)c1Br`, the inhibition turned out to be 5.48%.

`Nc1c(Cl)cc(C(O)CNCCCCCOCCc2ccc3occc3c2)cc1Cl` (stereo not given): the inhibition came out at 3.53%.

With `CCN1CCc2nc3ccccc3c(C(=O)Nc3ccc(C#N)cc3)c2C1`, the inhibition is -0.12%.

Turning to `Cc1cnc(C(=O)Nc2cccc(-c3ccc(-c4nc5cc(C(F)(F)F)ccc5[nH]4)s3)c2)cn1`, the inhibition came out at 8.07%.

Consider `C[C@H](Cc1ccc(Oc2ccc(C[C@@H](C)NC[C@H](O)c3cccc(Cl)c3)cc2)cc1)NC[C@H](O)c1cccc(Cl)c1`, for which the inhibition stood at 106%.

`O=C(/C=C/c1ccc(Cl)c(Cl)c1)NCCCCCN1CCC(C(=O)Nc2ccc(F)c(Cl)c2)CC1`: the inhibition was found to be 4.66%.

As to `C[C@H](NC(=O)c1c(CN2CCC(N3CCCCC3=O)CC2)c(-c2cccs2)nc2ccccc12)C1CCCCC1`, the inhibition was determined as 4.3%.

On to `CCCCN(CCCC)CCCCNc1c2ccc(Cl)cc2nc2ccc(OC)cc12`, for which the inhibition amounted to 14.5%.

Consider `NCC1CCCN1Cc1ccc(-c2cccc(-c3nc4cc(C(F)(F)F)ccc4[nH]3)c2)cc1` (stereo not given), for which the inhibition stood at 1.03%.

For `COc1cc2nc(NC3CCN(Cc4ccccc4)CC3)nc(N)c2cc1OC`, the inhibition was 3.62%.

For `COc1cccc2cc(C(=O)N[C@@H](CC(C)C)C(=O)N[C@H](/C=N/NC(=O)OC(C)(C)C)CC(=O)OC(C)(C)C)oc12`, the inhibition came to 4.66%.

With `Fc1cc(CN2CCCC2)ccc1OCCCN1CCN(c2cccc(Cl)c2Cl)CC1`, the inhibition turned out to be 4.56%.

Turning to `COc1ccc(NC(=O)c2ccc(C=Cc3ccc(C(F)(F)F)cc3)cc2)cc1N1CCN(C)CC1`, the inhibition worked out at 0.43%.

`CCOc1cc(C(=O)Nc2ccc(-c3nc4ccccc4[nH]3)cc2)cc(OCC)c1OCC`: the inhibition amounted to 7.99%.

Consider `CN(C)c1ccc(NC2=NC(N)=NC(C)(C)N2)cc1`, for which the inhibition worked out at 0.38%.

For the compound `CCNc1cc(C(=O)NC(Cc2ccccc2)C(O)CNC(C)(C)CCCC(C)C)c(F)c(N2CCCS2(=O)=O)c1` (stereo not given), the inhibition is -2.99%.

As for `FC(F)(F)c1cc(Nc2ccc(Oc3ccccc3)cc2)c2cc(-c3ccncc3)ccc2n1`, the inhibition was -0.25%.

Regarding `O=C1CC(C(=O)Nc2cccc(-c3cccc(-c4nc5ccccc5[nH]4)c3)c2)c2ccccc2N1` (stereo not given), the inhibition was 7.77%.

On to `Clc1ccc(OCc2ccccc2)c(-c2nc(-c3nc4ccc(Cl)cc4[nH]3)cs2)c1`, for which the inhibition came out at 3.08%.

Regarding `CCn1c(-c2nonc2N)nc2c(-c3cccc(NC(=O)Nc4cccc(Cl)c4)c3)ncc(OCCCN)c21`, the inhibition turned out to be 4.22%.

With `O=C(Nc1cccc(-c2ccc(-c3nc4cc(C(F)(F)F)ccc4[nH]3)cc2)c1)Nc1ccc(F)c(F)c1F`, the inhibition is -0.86%.

As for `CCn1c(C)cc(C=C2SC(=Nc3ccccc3)NC2=O)c1C`, the inhibition was 6.88%.

Consider `Cc1ccc(Nc2nc(N)c3ccccc3n2)cc1`, for which the inhibition was 22%.

As to `CC(C)CNCc1cccc(-c2cccc(CN(CCCN3CCN(C)CC3)C(=O)Nc3ccccc3)c2)c1`, the inhibition turned out to be 0.02%.

Another test concerns the target Hexose transporter 1 (Plasmodium falciparum) (UniProt O97467). Briefly: ST_JUDE_LEISH: Cytotoxicity at 2uM final concentration against transgenic Leishmania Mexicana promastigotes LmPfHT that are glucose transport deficient and complemented with the Plasmodium falciparum hexose transporter. Activity is measured by DNA content using SYBR green in vitro. It counts as functional.
Regarding `CC1CCC(NC(=O)c2nn(-c3ccc(Cl)cc3)c(=O)c3ccccc23)CC1` (stereo not given), the inhibition came to 1.39%.

Regarding `Cc1noc(C)c1-c1ccc2c(Nc3ccccc3C(C)(C)C)c(C(=O)NCc3ccccc3)cnc2c1`, the inhibition is 7.11%.

`COc1ccc2ccccc2c1CON1C(=N)N=C(N)NC1(C)C`: the inhibition turned out to be 1.46%.

Turning to `CC[C@H](C)CNC(=O)c1cncc(-c2ccc(CNCCOc3ccccc3)cc2)c1`, the inhibition stood at 2.11%.

With `Cn1cncc1C(=O)Nc1cccc(-c2cccc(-c3nc4cc(F)ccc4[nH]3)c2)c1`, the inhibition turned out to be 3.24%.

Take `CC(C)c1ccc(NC(=O)c2ccc(NCCCN(C)Cc3ccccc3)c([N+](=O)[O-])c2)cc1`: the inhibition is -1.98%.

`COc1ccc(-n2nc(C(=O)NCCC3=CCCCC3)c3ccccc3c2=O)cc1`: the inhibition was -0.88%.

Turning to `CCCCC(=O)N(CCOC)Cc1ccc(-c2ccc(CNCCC)cn2)cc1`, the inhibition worked out at 6.86%.

On to `COc1ccccc1CCNc1nc(C)cc(N[C@@H](CC(C)C)C(=O)Nc2ccccc2)n1`, for which the inhibition is 6.02%.

On to `O=C(/C=C/c1ccc(Cl)c(Cl)c1)NCCCCCN1CCCN(C(=O)Nc2ccc([N+](=O)[O-])cc2)CC1`, for which the inhibition was 1.11%.

For `CC(=O)c1sc(Cc2nc3ccccc3s2)nc1C`, the inhibition turned out to be 1.15%.

For the compound `Cc1cc(Nc2c(C(N)=O)cnc3cc(-c4ccoc4)ccc23)ccc1N1CCN(C)CC1`, the inhibition is -0.31%.

On to `O=C(/C=C/c1ccc(Cl)c(Cl)c1)NCCCN1CCC(c2c[nH]c3ccccc23)CC1`, for which the inhibition worked out at 5.12%.

For `CC(CN(C)C)C(=O)Nc1cccc(-c2ccc(-c3nc4ccccc4[nH]3)cc2)c1` (stereo not given), the inhibition is 9.79%.

Consider `Cc1nc(-c2ccccc2)nc(N2CCN(C(=O)c3ccco3)CC2)c1Cc1ccccc1F`, for which the inhibition worked out at 9.03%.

For `CC(CN(C)C)C(=O)Nc1ccc(-c2ccc(-c3nc4cc(F)ccc4[nH]3)cc2)cc1` (stereo not given), the inhibition worked out at 1.98%.

With `Cc1c(CNCCCNc2cc(=O)c3ccccc3[nH]2)sc(/C=N/O)c1Br`, the inhibition stood at 3.79%.

Take `Nc1c(Cl)cc(C(O)CNCCCCCOCCc2ccc3occc3c2)cc1Cl` (stereo not given): the inhibition was found to be 3.64%.

Regarding `CCN1CCc2nc3ccccc3c(C(=O)Nc3ccc(C#N)cc3)c2C1`, the inhibition came out at 3.74%.

As to `Cc1cnc(C(=O)Nc2cccc(-c3ccc(-c4nc5cc(C(F)(F)F)ccc5[nH]4)s3)c2)cn1`, the inhibition amounted to 5.21%.

Turning to `C[C@H](Cc1ccc(Oc2ccc(C[C@@H](C)NC[C@H](O)c3cccc(Cl)c3)cc2)cc1)NC[C@H](O)c1cccc(Cl)c1`, the inhibition stood at 104%.

`O=C(/C=C/c1ccc(Cl)c(Cl)c1)NCCCCCN1CCC(C(=O)Nc2ccc(F)c(Cl)c2)CC1`: the inhibition worked out at 1.87%.

As to `C[C@H](NC(=O)c1c(CN2CCC(N3CCCCC3=O)CC2)c(-c2cccs2)nc2ccccc12)C1CCCCC1`, the inhibition was found to be 0.29%.

Regarding `CCCCN(CCCC)CCCCNc1c2ccc(Cl)cc2nc2ccc(OC)cc12`, the inhibition was 17.5%.

`NCC1CCCN1Cc1ccc(-c2cccc(-c3nc4cc(C(F)(F)F)ccc4[nH]3)c2)cc1` (stereo not given): the inhibition was determined as 1.99%.

Turning to `COc1cc2nc(NC3CCN(Cc4ccccc4)CC3)nc(N)c2cc1OC`, the inhibition is 2.22%.

Regarding `COc1cccc2cc(C(=O)N[C@@H](CC(C)C)C(=O)N[C@H](/C=N/NC(=O)OC(C)(C)C)CC(=O)OC(C)(C)C)oc12`, the inhibition turned out to be 6.98%.

Turning to `Fc1cc(CN2CCCC2)ccc1OCCCN1CCN(c2cccc(Cl)c2Cl)CC1`, the inhibition came to 5.47%.

Consider `COc1ccc(NC(=O)c2ccc(C=Cc3ccc(C(F)(F)F)cc3)cc2)cc1N1CCN(C)CC1`, for which the inhibition is 0.25%.

Regarding `CCOc1cc(C(=O)Nc2ccc(-c3nc4ccccc4[nH]3)cc2)cc(OCC)c1OCC`, the inhibition stood at 5.32%.

On to `CN(C)c1ccc(NC2=NC(N)=NC(C)(C)N2)cc1`, for which the inhibition amounted to 1.5%.

Take `CCNc1cc(C(=O)NC(Cc2ccccc2)C(O)CNC(C)(C)CCCC(C)C)c(F)c(N2CCCS2(=O)=O)c1` (stereo not given): the inhibition is -1.24%.

`FC(F)(F)c1cc(Nc2ccc(Oc3ccccc3)cc2)c2cc(-c3ccncc3)ccc2n1`: the inhibition was found to be 0.41%.

As for `O=C1CC(C(=O)Nc2cccc(-c3cccc(-c4nc5ccccc5[nH]4)c3)c2)c2ccccc2N1` (stereo not given), the inhibition turned out to be 6.55%.

As to `Clc1ccc(OCc2ccccc2)c(-c2nc(-c3nc4ccc(Cl)cc4[nH]3)cs2)c1`, the inhibition worked out at 2.99%.

For `CCn1c(-c2nonc2N)nc2c(-c3cccc(NC(=O)Nc4cccc(Cl)c4)c3)ncc(OCCCN)c21`, the inhibition turned out to be 3.86%.

`O=C(Nc1cccc(-c2ccc(-c3nc4cc(C(F)(F)F)ccc4[nH]3)cc2)c1)Nc1ccc(F)c(F)c1F`: the inhibition came to 0.2%.

As to `CCn1c(C)cc(C=C2SC(=Nc3ccccc3)NC2=O)c1C`, the inhibition was found to be 4.18%.

Consider `Cc1ccc(Nc2nc(N)c3ccccc3n2)cc1`, for which the inhibition is 17.5%.

Regarding `CC(C)CNCc1cccc(-c2cccc(CN(CCCN3CCN(C)CC3)C(=O)Nc3ccccc3)c2)c1`, the inhibition is -1.73%.
